These results are taken from PubChem BioAssay (Tox21).

A number with no mark means an inactive call. Active and inactive are the calls of the source. Calls follow the shape of the dose curve; as a rule, active = well fitted curve in the direction sought with a large enough effect in the repeat runs; inconclusive = weak or mixed curves; inactive = flat fitted curve, though single readings scatter.
% is scaled to controls: 0 for no effect and ±100 for the full control effect.

This assay is described as follows: qHTS assay to test for compound auto fluorescence at 590 nm (red) in HEK293 cells (AID 720679). To be noted: red autofluorescence 540/590 nm; series mostly up to 91.3 µM; fluorescence, % of fluorescent control: at the top concentration. The text has this: National Center for Advancing Translational Sciences [NCATS]
NIH Chemical Genomics Center [NCGC]
U.S. Environmental Protection Agency [EPA]
National Institutes of Environmental Health Sciences [NIEHS]
National Toxicology Program [NTP]
U.S. Food and Drug Administration [FDA]
Compound auto fluorescence often interferes with screening of the compound library against various biological targets and signaling pathways. Some of these compounds may have fluorophoric properties. Such properties may interfere with the assay outputs resulting in false positives and/or negatives. To decrease such complications and ensure the compound activities are relevant in terms of biological response, the Tox21 10K compound library was screened for auto fluorescence.
From the fluorophores used as reporter signals in our screening assays, the auto fluorescence equivalencies of compounds against three fluorophores have been evaluated: Triamterene, Fluorescein and Rose Bengal sodium for blue, green and red fluorescence, respectively. The fluorescence intensities were measured using Excitation/Emission wavelengths at 405/460nm, 485/535nm and 540/590nm for blue, green and red labels, respectively. This assay includes the red fluorescence data.
Tox21 Assay Protocol Summary:
2,000 HEK293 cells in 5 uL of culture medium containing 10% dialyzed FBS per well were dispensed into black wall/clear bottom 1536-well plates using a Multidrop Combi Dispenser (Thermo Scientific). The assay plates were incubated for 4-5 hr at 37C to allow cell attachment to the well bottom, followed by the transfer of 23 nL compound or DMSO vehicle by a pintool work station (Kalypsys, San Diego, CA). After the assay plates were incubated overnight at 37C and 5% CO2, fluorescence intensities in the assay plates were measured by an Envision (PerkinElmer, Shelton, CT) plate reader using three labels for measuring blue, green and red fluorescence at […] 460, 535 and 590nm respectively.
Turning to `O=S(=O)(Oc1ccc(Cl)cc1Cl)c1ccccc1`, the result was inactive.

For the compound `O=C(c1cc(O)c(O)c(O)c1)c1ccc(O)c(O)c1O`, the compound was called inactive.

Regarding `CC#C[C@]1(O)CC[C@H]2[C@@H]3CCC4=CC(=O)CCC4=C3[C@@H](c3ccc(N(C)C)cc3)C[C@@]21C`, the outcome was inactive.

Consider `CCOC(=O)[C@H](CCc1ccccc1)N[C@@H](C)C(=O)N1Cc2ccccc2C[C@H]1C(=O)O`, for which the result was inactive.

Consider `OC1CCCC1`, for which the result was inactive.

As for `O=C(O)c1cc(-c2ccccc2)nc2ccccc12`, the compound was called inactive.

Turning to `OC[C@@H](O)[C@@H](O)[C@H](O)[C@@H](O)CO`, the call was inactive.

On to `NC(=O)NNc1ccccc1`, for which the result was inactive.

Consider `C=CC(=O)OCCCCCCCC(C)C`, for which the compound was classed as inactive.

`Cc1cc(NS(=O)(=O)c2ccc(N)cc2)no1`: the compound was called inactive.

As to `CC1Cc2ccccc2N1NC(=O)c1ccc(Cl)c(S(N)(=O)=O)c1` (stereo not given), the compound was called inactive.

With `CC1=C(CC(=O)O)c2cc(F)ccc2/C1=C\c1ccc(S(C)=O)cc1` (stereo not given), the result was inactive.

Turning to `O=C(Oc1ccccc1)c1ccc(O)cc1`, the compound was classed as inactive.

`CC(=O)CCc1ccccc1`: the result was inactive.

In the case of `O=S(=O)(O)CCS`, the compound was called inactive.

Take `CC(C)(N=C=O)c1cccc(C(C)(C)N=C=O)c1`: the result was inactive.

For the compound `O=C(O)c1ccc([N+](=O)[O-])cc1`, the result was inactive.

On to `CC(C)n1c(/C=C/[C@@H](O)C[C@@H](O)CC(=O)O)c(-c2ccc(F)cc2)c2ccccc21`, for which the compound was classed as inactive.

Regarding `Oc1c(Cl)cc(Cl)c(Cl)c1Cl`, the compound was classed as inactive.

As for `S=c1nc[nH]c2nc[nH]c12`, the call was inactive.

In the case of `Nc1nc2ncc(CNc3ccc(C(=O)N[C@@H](CCC(=O)O)C(=O)O)cc3)nc2c(=O)[nH]1`, the result was inactive.

Take `CNC[C@H](O)[C@@H](O)[C@H](O)[C@H](O)CO`: the compound was classed as inactive.

As to `NCc1cccc(CN)c1`, the call was inactive.

`Cc1ccc(N)c(S(=O)(=O)O)c1`: the call was inactive.

Take `CCCCNC(N)=O`: the result was inactive.

Regarding `COC(=O)Nc1nc2ccc(Sc3ccccc3)cc2[nH]1`, the outcome was inactive.

`c1ccc2[nH]cnc2c1`: the compound was called inactive.

With `Cc1ccc(C(=O)O)o1`, the result was inactive.

On to `CC1(C)O[C@@H]2C[C@H]3[C@@H]4C[C@H](F)C5=CC(=O)CC[C@]5(C)[C@H]4[C@@H](O)C[C@]3(C)[C@]2(C(=O)CO)O1`, for which the call was inactive.

Take `CCCCCCCCC`: the outcome was inactive.

Take `CN(C)c1cccc(O)c1`: the result was inactive.

On to `NCCNCCNCCNCCN`, for which the outcome was inactive.

Take `CC1=CC[C@H]2C[C@@H]1C2(C)C`: the result was inactive.

In the case of `Cc1cc(Cc2ccc(N)c(C)c2)ccc1N`, the result was inactive.

For `CCCCCCCCCCCCOCC1CO1` (stereo not given), the compound was classed as inactive.

On to `C[C@@H]1O[C@@H](OC[C@H]2O[C@@H](Oc3c(-c4ccc(O)c(O)c4)oc4cc(O)cc(O)c4c3=O)[C@H](O)[C@@H](O)[C@@H]2O)[C@H](O)[C@H](O)[C@H]1O`, for which the result was inactive.

Turning to `CS(=O)(=O)Nc1ccc([N+](=O)[O-])cc1Oc1ccccc1`, the compound was classed as inactive.

For the compound `C=C(C)C(=O)OCCCCCCCCCCCC`, the compound was called inactive.

`C[C@@H](O)[C@H]1C(=O)N2C(C(=O)O)=C(S[C@@H]3CN[C@H](C(=O)N(C)C)C3)[C@H](C)[C@H]12`: the “fluorescence, % of fluorescent control” value was 0.0634% [at 46 µM].

Turning to `Cc1ccc(C)c(C)c1`, the outcome was inactive.
